How the values were obtained:
[1] = biological target: T1, Aspartate--tRNA(Asp/Asn) ligase (Mycobacterium tuberculosis (strain ATCC 25618 / H37Rv)) (UniProt P9WFW3); assay: Assay for Asp RNA synthetase-1 from Mycobacterium tuberculosis; type: functional; set-up: scale not given: direction of the effect not stated beside the values; conditions: 30 µM; further: in the data most compounds retested in dose-response had high values
T1 sequence (whole entry): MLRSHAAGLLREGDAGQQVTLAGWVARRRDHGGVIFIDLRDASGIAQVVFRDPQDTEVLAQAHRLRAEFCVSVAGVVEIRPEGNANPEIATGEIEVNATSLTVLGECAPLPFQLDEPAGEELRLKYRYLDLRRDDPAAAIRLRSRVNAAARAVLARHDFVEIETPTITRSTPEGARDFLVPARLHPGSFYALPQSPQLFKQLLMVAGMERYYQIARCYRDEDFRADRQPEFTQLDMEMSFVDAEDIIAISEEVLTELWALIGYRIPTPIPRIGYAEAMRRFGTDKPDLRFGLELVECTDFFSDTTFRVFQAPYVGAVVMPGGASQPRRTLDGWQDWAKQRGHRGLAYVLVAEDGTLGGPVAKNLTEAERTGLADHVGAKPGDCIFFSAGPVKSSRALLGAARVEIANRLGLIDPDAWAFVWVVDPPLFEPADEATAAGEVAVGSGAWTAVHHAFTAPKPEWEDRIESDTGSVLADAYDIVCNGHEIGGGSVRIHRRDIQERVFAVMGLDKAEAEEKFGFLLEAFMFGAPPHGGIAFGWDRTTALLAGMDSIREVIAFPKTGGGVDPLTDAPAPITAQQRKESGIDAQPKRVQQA

[2] = biological target: Shiga toxin 2 (Escherichia coli O157:H7) (UniProt P09385+P09386); assay: E. coli 0.157:H7 Shiga Toxin SOP - stx2 screening assay; type: functional; set-up: scale not given: direction of the effect not stated beside the values; conditions: 30 µM

Cc1nn(C)c(N(C)C)c1CNCc1ccccc1CN(C)C
Percent Effect [1]: -4.76%
Percent Effect [2]: -24.6%

CCCc1n[nH]c(C2CN(C(=O)c3cc(F)ccc3OC)CCO2)n1 (configuration not stated)
Percent Effect [1]: 0%
Percent Effect [2]: 29.8%

O=C(NCc1cc(O)ncn1)C1COc2ccccc2C1 (configuration not stated)
Percent Effect [1]: -3.92%
Percent Effect [2]: 12.8%

Cc1ccc(N2CCCC(NCC(=O)Nc3cc(C)no3)C2)nn1 (configuration not stated)
Percent Effect [1]: -0.917%
Percent Effect [2]: -55.3%

CCc1nc(CC(=O)N2CCOCC2c2ncon2)cs1 (configuration not stated)
Percent Effect [1]: 1.11%
Percent Effect [2]: 11.7%

CCOc1cccc(CNC(=O)NCC(O)c2cccc(F)c2)c1 (configuration not stated)
Percent Effect [1]: 9.63%
Percent Effect [2]: 16.2%

Cc1cc(CN(C)Cc2cc3c(cc2OC(F)F)OCO3)on1
Percent Effect [1]: 4.16%
Percent Effect [2]: 19.4%

Cc1cc(C)c2c(c1)C1(CC(=O)Nc3c1cnn3C(C)C)C(=O)N2 (configuration not stated)
Percent Effect [1]: 1.68%
Percent Effect [2]: 1.39%

Cn1cc(NC(=O)N2CCC(NS(C)(=O)=O)CC2)ccc1=O
Percent Effect [1]: 57.4%
Percent Effect [2]: -31.1%

Cc1nn(C)c2c(=O)n(CC(=O)Nc3cc(Cl)cc(Cl)c3)nnc12
Percent Effect [1]: -7.23%
Percent Effect [2]: -36.8%

CCOc1cc(C)nc(N2CCN(C(=O)c3ccc[nH]3)CC2)n1
Percent Effect [1]: -0.0874%
Percent Effect [2]: 29.4%

CCc1noc(C2CCN(C(=O)CCn3nc(C)cc3C)CC2)n1
Percent Effect [1]: 8.14%
Percent Effect [2]: -32.8%

CC(NC(=O)NCCN1CCCCCC1=O)c1nncn1C (configuration not stated)
Percent Effect [1]: -7.63%
Percent Effect [2]: -18.6%

CC(=O)N(C)CC(=O)Nc1cccc(N2CCN(CC3CC3)CC2)c1
Percent Effect [1]: 7.12%
Percent Effect [2]: -14.8%

Cn1nccc1C1CCN(CC(O)c2cccc(F)c2)CC1 (configuration not stated)
Percent Effect [1]: -1.6%
Percent Effect [2]: -15.8%

Cc1cc(CN2CCCC2c2noc(C3CC3)n2)c2ccccc2n1 (configuration not stated)
Percent Effect [1]: 2.68%
Percent Effect [2]: 9.51%

O=C(c1cc(COc2ccc3c(c2)OCO3)[nH]n1)N1CCOCC1
Percent Effect [1]: -0.0228%
Percent Effect [2]: -36.8%

Cc1ccc2oc(C(=O)N3CCCC(n4nc(C)cc4C)C3)cc2n1 (configuration not stated)
Percent Effect [1]: -3.54%
Percent Effect [2]: 1.89%

Cc1noc(C2CCN(C(=O)c3c(C)noc3C)CC2)n1
Percent Effect [1]: 0.55%
Percent Effect [2]: -6.04%

CN(CCC#N)C(=O)CCOc1cccc(F)c1
Percent Effect [1]: -3.59%
Percent Effect [2]: -25.6%

CCS(=O)(=O)c1ccccc1N1CCC(NC(=O)NC2CCCC2)CC1
Percent Effect [1]: -3%
Percent Effect [2]: 7.11%

COc1cccc(COCC(=O)N2CCN(CC(C)(C)O)CC2)c1
Percent Effect [1]: -1.7%
Percent Effect [2]: 9.82%

COc1c(CNCc2cccc(CS(C)(=O)=O)c2)c(C)nn1C
Percent Effect [1]: 1.7%
Percent Effect [2]: 20.4%

Cc1cnc2n(c1=O)CC(C(=O)NC1CC1)CS2 (configuration not stated)
Percent Effect [1]: -3.65%
Percent Effect [2]: 0.421%

CCOc1nnc(CN(C)C2CCCN(c3cccnn3)C2)s1 (configuration not stated)
Percent Effect [1]: 3.86%
Percent Effect [2]: -25.9%

Cc1ccccc1Oc1ncccc1CNS(C)(=O)=O
Percent Effect [1]: -3.12%
Percent Effect [2]: -11.9%

O=C(c1ccc2c(c1)OCO2)N1CCCSCC1CN1CCCC1 (configuration not stated)
Percent Effect [1]: -0.0437%
Percent Effect [2]: -5.02%

CN1[C@H](CN2CCCC2)C[C@@H]2CN(C(=O)c3cccn3C)CC[C@@H]21
Percent Effect [1]: 2.46%
Percent Effect [2]: -2.89%

CCN(Cc1ccc2c(c1)OCCO2)C(=O)NCc1nc(C)cs1
Percent Effect [1]: -0.519%
Percent Effect [2]: 28.5%

CCN(CC)S(=O)(=O)N1CCCC(c2cccc(C(=O)O)c2)C1 (configuration not stated)
Percent Effect [1]: -1.97%
Percent Effect [2]: 9.71%

CCn1cc2c(n1)C(COC)CN(Cc1ccccn1)C2 (configuration not stated)
Percent Effect [1]: 7.76%
Percent Effect [2]: -16.8%

COC(=O)c1ccc(N2CCN(CCC#N)C(C)C2)cc1 (configuration not stated)
Percent Effect [1]: 2.13%
Percent Effect [2]: 37.7%

CC(=O)N1CCn2c(C(=O)N(C)C)cnc2C1
Percent Effect [1]: -2.78%
Percent Effect [2]: -21.6%

Cc1[nH]ncc1CCCNC(=O)Nc1ccc(C#N)cc1
Percent Effect [1]: 0.993%
Percent Effect [2]: -61.3%

Cc1cc(C(=O)NCc2ccc(N3CCCC(C(N)=O)C3)cc2)no1 (configuration not stated)
Percent Effect [1]: -6.8%
Percent Effect [2]: -3.03%

Cc1nnc2n1CCN(CCC(=O)Nc1sccc1C#N)C2
Percent Effect [1]: 1.26%
Percent Effect [2]: 22.9%

CN1[C@H](Cn2cccn2)C[C@@H]2CN(C(=O)Cc3cccs3)CC[C@@H]21
Percent Effect [1]: 3.12%
Percent Effect [2]: -12.8%

Cc1nnc(NC(=O)NC2CCOc3ccccc32)s1 (configuration not stated)
Percent Effect [1]: 1.16%
Percent Effect [2]: -1.42%

CC(=O)N1C[C@@H](c2ccsc2)[C@@H]2CN(Cc3cccc(Cl)c3)CC[C@@H]21
Percent Effect [1]: -0.368%
Percent Effect [2]: -9.53%

O=C(NC[C@H]1OC[C@@H]2CCN(Cc3ccco3)C[C@@H]21)c1ccsc1
Percent Effect [1]: -1.14%
Percent Effect [2]: 4.74%

OCC1CCCN1c1cc(NCCNc2ccccn2)ncn1 (configuration not stated)
Percent Effect [1]: 8.62%
Percent Effect [2]: -85.7%

c1ncn(CC2CN(CC3CCCC3)CCO2)n1 (configuration not stated)
Percent Effect [1]: 2.9%
Percent Effect [2]: -0.78%

COc1cccc(CNC(=O)N2CCN(Cc3cc(C)on3)CC2)c1
Percent Effect [1]: -2.94%
Percent Effect [2]: 4.64%

COCCCNC(=O)CN(C)C(=O)c1cc(C)ccc1N(C)C(C)C
Percent Effect [1]: 1.84%
Percent Effect [2]: 4.69%

O=C(NCCOc1ccc(F)c(F)c1)NCc1ccncc1
Percent Effect [1]: -0.948%
Percent Effect [2]: -4.38%

Cc1nn(C)c(C)c1C1COCCN1C(=O)Cc1cccc(F)c1 (configuration not stated)
Percent Effect [1]: 1.67%
Percent Effect [2]: -31%

Source: ChEMBL document CHEMBL3988442, “University of Dundee, Small-Polar-MMV Screening Library” (2021)
